# Reference: PubChem BioAssay (NCI)
# About 83,000 compounds went through this panel and 20% of them were active in at least one assay; those are over-represented in the sample as a whole.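 How to read the values: 0–100, growth inhibition (40 = 60% inhibited); 0, no net growth; -100 to 0, cell death (-40 = 40% of starting cells died; -100 = all dead).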 A number with no mark means an inactive call. Activity calls are given as the source filed them. How the source made its calls: active means growth percent below 10; inactive means the rest.
# Tested on: HL-60(TB) leukemia
# Experiment: NCI-60 one-dose screen, 48 h (100 = growth as untreated, 0 = no growth, -100 = all killed)
# Conditions: 10 µM unless noted
row,SMILES,growth
1,NS(=O)(=O)c1ccc(C(=O)N=Nc2c(O)[nH]c3c(F)cccc23)cc1,102%
2,Nc1nc2c(c3ncccc13)C(c1ccccc1)Cc1ncccc1-2 (stereo not given),65.9%
3,CN1CCN(Cc2ccc(NC(=O)c3cncc(C#Cc4cnc(N)c5ccncc45)c3)cc2C(F)(F)F)CC1,-9.61% (active)
4,C=CCn1cc(-c2nc3ccccc3s2)c2cc(-c3ccc4c5c(cccc35)C(=O)N(CCO)C4=O)ccc21,101%
5,COc1ccc(C2C3CCc4ccccc4C3=NN2C(=O)c2cc(OC)c(OC)c(OC)c2)cc1O (stereo not given),84.7%
6,Clc1ccc(Oc2ccc(Nc3ncnc4onc(-c5ccccc5)c34)cc2)c(Cl)c1,100%
7,CC(=O)OC[C@]12CCC(C)(C)C=C1[C@H]1CC[C@@H]3[C@@]4(C)CCCNC(C)(C)[C@@H]4CC[C@@]3(C)[C@]1(C)CC2,0.652% (active)
8,COc1ccc(O)c(-c2cc(-c3ccccc3)c(C#N)c(=O)[nH]2)c1,112%
9,Cn1c(=O)c(S(=O)(=O)c2ccccc2)cc2ccc3c(cnn3-c3ccc(Cl)cc3)c21,90.2%
10,Clc1ccc(OCc2nc(-c3ccccc3)n[nH]2)c(Cl)c1,94.9%
11,CNC(=O)c1cccc2cc(Oc3ccnc4cc(OCC5(N)CC5)c(OC)cc34)ccc12,91.6%
12,CCCCCCCCN(CCCCCCCC)C(=O)CCl,105%
13,O=C(O)Cc1cc(=O)[nH]n(-c2ccccc2)c1=O,95.3%
14,CCCCCCCCCCCCNC(=S)N/N=C/c1ccccc1O,49.1%
15,COc1ccc(O)c(-c2cc(-c3ccc(Cl)cc3)c(C#N)c(=O)[nH]2)c1,65.2%
16,CCN(CC)CCOC(=O)C(c1ccccc1)(c1ccccc1)C(C)C,91.8%
17,Nc1c(C(=O)O)cc(Cl)cc1[N+](=O)[O-],73.7%
18,CN(CCC#N)c1ccc(/C=C2\NC(=O)NC2=O)cc1,92.2%
19,CCOC(=O)C(COS(C)(=O)=O)(COS(C)(=O)=O)C(=O)OCC,104%
20,O=C(/C=C/c1cc2ccccc2[nH]c1=O)c1ccc(O)cc1,16%

row,SMILES,growth
1,CCN(CC)CCOCC[C@H]1CC[C@H]2[C@@H]3[C@H](C)Cc4cc(OS(N)(=O)=O)ccc4[C@H]3CC[C@]12C,-74.9% (active)
2,Cc1cc(=O)oc2cc(Oc3nc(-c4cccs4)cn4c(-c5cccs5)cnc34)ccc12,77.6%
3,Cc1c(C(=O)C(SC(=S)N2CCOCC2)SC(=S)N2CCOCC2)nnn1-c1ccc([N+](=O)[O-])cc1,91.3%
4,CC1(C)CC(=O)C2=C(C1)N(c1ccc(OC(F)(F)F)cc1)C(N)=C(C#N)C2c1ccc(Cl)cc1 (stereo not given),102%
5,CC(CN)[C@@H]1CC[C@]2(CO)CC[C@]3(C)[C@H](CC[C@@H]4[C@@]5(C)CCC(N)C(C)(C)[C@@H]5CC[C@]43C)[C@@H]12 (stereo not given in full),31.5%
6,NC(CSC(c1ccccc1)(c1ccccc1)c1ccc(F)cc1)C(=O)O (stereo not given),-39.2% (active)
7,CC(C)NC(=O)N/C=C(\C#N)C(N)=O,137%
8,CCOc1ccc(Br)cc1/C=C(\C#N)c1ccc([N+](=O)[O-])cc1,91.6%
9,Cc1nc2ccc(CN(C)c3ccc(C(=O)N[C@@H](CCC(=O)O)C(=O)O)s3)cc2c(=O)[nH]1,27.9%
10,FC(F)(F)c1[nH]ncc1-c1nc2ccc3n[nH]c(C#Cc4cccnc4)c3c2c2c1CCCC2,24.4%
11,CCCCCCCCCCC(=O)CCCCCCCCCC,95.4%
12,CCn1c(Cc2ccccc2Nc2c(Cl)cccc2Cl)nnc1SCC(=O)NN1C(=O)/C(=C/c2cc(OC)c(O)c(OC)c2)SC1=S,-1.07% (active)
13,COc1ccc(-c2c(-c3cc(OC)c4c(c3)OCO4)noc2N)cc1,-7.49% (active)
14,CNS(=O)(=O)c1cccc(-c2ccc3c4c(n(C)c(=O)c3c2)-c2ccccc2C4=O)c1,-4.99% (active)
15,COc1cccc(/C=C2\SC(N3CCN(c4ccccn4)CC3)=NC2=O)c1,95.5%
16,COc1ccc2cc(-c3nn(-c4ccc(C(=O)O)cc4)cc3CO)ccc2c1,50.3%
17,CN1CCn2c(c(Sc3ccc(C(=O)NO)cc3)c3ccccc32)C1=O,-1.35% (active)
18,CC(C)(C)c1ccc(O)c(C2CCCCC2)c1,67.4%
19,CCN(CC)CCCC(C)Nc1c2c(nc3ccc(OC)cc13)CCCC2 (stereo not given),80.3%
20,C[C@@H]1C(=O)N(C[C@H](Cc2ccccc2)NC(=O)OCc2ccccc2)[C@]1(Cc1ccccc1)C(=O)OCc1ccccc1,37.4%
